Compound activity as filed in PubChem BioAssay.
A selection: hits, their analogues and other compounds. The true share with any hit is near 32%.
CYP2C9 inh = blockers of cytochrome P450 2C9 activity – biochemical, luminescence, ADME assay, primary screen | CYP2C9 Supersomes, luciferin-H conversion | P11712 | inhibition, % at 5 µM | 96,000 compounds, 20% hits;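 active means blocking of liver enzyme CYP2C9 beyond about 50% at 5 µM, limit read from the data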
Target sequence (P11712 whole entry, looked up): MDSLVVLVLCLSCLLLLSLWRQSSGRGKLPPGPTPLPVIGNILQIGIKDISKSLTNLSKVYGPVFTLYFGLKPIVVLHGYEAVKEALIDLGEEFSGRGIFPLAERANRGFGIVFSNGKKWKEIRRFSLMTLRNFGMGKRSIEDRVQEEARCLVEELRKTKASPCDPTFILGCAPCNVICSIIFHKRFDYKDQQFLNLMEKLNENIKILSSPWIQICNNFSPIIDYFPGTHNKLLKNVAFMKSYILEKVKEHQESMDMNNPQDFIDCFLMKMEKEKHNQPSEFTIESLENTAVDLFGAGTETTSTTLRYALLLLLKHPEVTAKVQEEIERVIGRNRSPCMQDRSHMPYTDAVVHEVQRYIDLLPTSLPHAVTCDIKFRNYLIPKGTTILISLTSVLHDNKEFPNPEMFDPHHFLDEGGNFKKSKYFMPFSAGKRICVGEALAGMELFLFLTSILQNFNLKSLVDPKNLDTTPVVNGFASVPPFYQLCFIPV
CYP2C9 act = human CYP2C9 activators, primary screen, biochemical, luminescence; 96,000 compounds, 1.4% hits; activation factor at 5 µM; recombinant CYP2C9, luciferin-H conversion; stronger effect = higher value; factor 1 = untreated enzyme, 0 = blocked;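 active means activation factor of 2 or more for CYP2C9 at a 5 µM dose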;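 further: 0 = sulfaphenazole-blocked wells and 1 = vehicle-only wells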
CYP2C19 activ = human CYP2C19 activators, primary screen, biochemical, luminescence; activation factor at 5 µM; 96,000 tested, under 10 active; Cytochrome P450 2C19 (Homo sapiens), P33261; recombinant CYP2C19, luciferin-H EGE luminescence; stronger effect = higher value; 0 = fully inhibited enzyme, 1 = untreated enzyme;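 active means activation factor of at least 2 at 5 µM in the primary screen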;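 further: 0 = wells with 2.5 mM tranylcypromine and 1 = vehicle-only wells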
CYP2C19 inh = blockers of cytochrome P450 2C19 activity – biochemical, luminescence, ADME assay, primary screen. P33261. CYP2C19 Supersomes, luciferin-H EGE luminescence, 30 min. inhibition, % at 5 µM. 96,000 compounds, 21% hits. AID 778, 2007;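 active means CYP2C19 inhibition above a set limit at 5 µM in the primary screen, cut at about 50% in these data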;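 further: plate controls were negative control wells for no effect and 2.5 mM tranylcypromine positive control for full effect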
PostGolgi yeast = phenotypic screen on post-Golgi transport, primary screen | post-Golgi transport phenotypic cell assay | inhibition, % at 10 µM | 98,000 compounds, 0.9% hits | AID 739, 2007;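 further: yeast cells grown in 1536-well plates; yeast grown about 18 h at 30C before absorbance read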
PostGolgi ctrl = growth inhibition of yeast control strain, primary screen, counter-screen for post-Golgi transport modulator project; efflux-deficient yeast background strain, growth absorbance A615, 16 h; inhibition, % at 10 µM; 98,000 compounds, 5% hits; AID 738, 2007
An asterisk follows results filed as active. Unless noted, no stated cut-off is given here; in the data, active means inhibition above about 30%; inactive means the rest.

What do the screens show for `CSC1=Nc2sc3c(c2C2=NCCN12)CCCC3`?
CYP2C9 inh: 3.8; CYP2C9 act: 1; CYP2C19 activ: 0.8; CYP2C19 inh: 15.6

How did CCC1(c2cccc(Cl)c2)NC(=O)N(Cc2cc(C(=O)OC)c(C)o2)C1=O (stereo not given) do in these assays?
CYP2C9 inh: -0.4; CYP2C9 act: 1; CYP2C19 activ: 0.4; CYP2C19 inh: 62.2*; PostGolgi yeast: -7.7; PostGolgi ctrl: 8.7

Results for CN(/N=C/c1ccncc1)c1cnn(-c2ccc(F)c(Cl)c2)c(=O)c1Cl ?
CYP2C9 inh: 93.4*; CYP2C9 act: 0.1; CYP2C19 activ: 0.1; CYP2C19 inh: 90.7*; PostGolgi yeast: -1.7; PostGolgi ctrl: 11.8

How did CCCn1c(SCC(=O)Nc2nc(C)c(C(=O)OC)s2)nnc1C(C)C do in these assays?
CYP2C9 inh: 27.9; CYP2C9 act: 0.7; CYP2C19 activ: 0.6; CYP2C19 inh: 37.9; PostGolgi yeast: -0.3; PostGolgi ctrl: 15.0

What do the screens show for `O=C(c1ccc(Br)s1)N1CCCC1`?
CYP2C9 inh: -18.0; CYP2C9 act: 1.2; CYP2C19 activ: 0.7; CYP2C19 inh: 34.1; PostGolgi yeast: -5.3; PostGolgi ctrl: 22.1

Results for NNc1nnc(-c2ccccc2)c(-c2ccccc2)n1 ?
CYP2C9 inh: 79.4*; CYP2C9 act: 0.2; CYP2C19 activ: 0.1; CYP2C19 inh: 87.9*; PostGolgi yeast: -12.7; PostGolgi ctrl: 23.6

Results for CCc1c(C)nc(SCCOc2ccc(OC)cc2)[nH]c1=O ?
CYP2C9 inh: 62.2*; CYP2C9 act: 0.4; CYP2C19 activ: 0.3; CYP2C19 inh: 66.0*; PostGolgi yeast: -3.3; PostGolgi ctrl: 7.8

What do the screens show for `CCC(C)(C)n1nnnc1C(C(C)C)N(Cc1ccco1)Cc1cc2cc3c(cc2[nH]c1=O)OCO3` (stereo not given)?
CYP2C9 inh: -1.4; CYP2C9 act: 1; CYP2C19 activ: 0.7; CYP2C19 inh: 32.9; PostGolgi yeast: -6.6; PostGolgi ctrl: 8.6

Results for NC(=O)c1c(NC(=O)c2cccs2)sc2c1CCCCCC2 ?
CYP2C9 inh: 84.7*; CYP2C9 act: 0.2; CYP2C19 activ: 0.2; CYP2C19 inh: 83.5*; PostGolgi yeast: 9.9; PostGolgi ctrl: 68.1*

How did CN(CCNC(=O)C1CC(=O)N(c2ccc(F)c(Cl)c2)C1)Cc1ccccc1 (stereo not given) do in these assays?
CYP2C9 inh: -29.3; CYP2C9 act: 1.3; CYP2C19 activ: 1; CYP2C19 inh: 4.0; PostGolgi yeast: -3.3; PostGolgi ctrl: 13.7

How did COc1ccccc1OCC(=O)Nc1ccc(S(=O)(=O)Nc2cc(C)nc(C)n2)cc1 do in these assays?
CYP2C9 inh: -12.3; CYP2C9 act: 1.1; CYP2C19 activ: 1.2; CYP2C19 inh: -16.5; PostGolgi yeast: -4.1; PostGolgi ctrl: 16.9

How did Cc1cc(C)nc(/N=C2\NC(=O)CC(C(=O)O)N2c2ccc(Cl)cc2)n1 (stereo not given) do in these assays?
CYP2C9 inh: -3.7; CYP2C9 act: 1; CYP2C19 activ: 1.1; CYP2C19 inh: -6.7; PostGolgi yeast: 0.2; PostGolgi ctrl: 2.1

Results for O=c1[nH]c2cc3c(cc2cc1C(c1nnnn1CC1CCCO1)N1CCCCCC1)OCO3 (stereo not given) ?
PostGolgi yeast: -8.5; PostGolgi ctrl: 4.7

Results for Cn1c(SCC(=O)Nc2cccc(Br)c2)nnc1-c1cc2ccccc2o1 ?
CYP2C9 inh: 41.4; CYP2C9 act: 0.6; CYP2C19 activ: 0.7; CYP2C19 inh: 33.7; PostGolgi yeast: -0.3; PostGolgi ctrl: 4.9

Results for CON(C)c1nc(OCCNC(=O)COc2ccc(Cl)cc2C)nc(N(C)C)n1 ?
CYP2C9 inh: 51.3*; CYP2C9 act: 0.5; CYP2C19 activ: 0.6; CYP2C19 inh: 36.1; PostGolgi yeast: -6.5; PostGolgi ctrl: 13.9

How did O=C(CSc1ncn(-c2ccccc2)n1)Nc1nc2c(s1)CCCC2 do in these assays?
CYP2C9 inh: 64.0*; CYP2C9 act: 0.4; CYP2C19 activ: 0.6; CYP2C19 inh: 44.2; PostGolgi yeast: -1.8; PostGolgi ctrl: 45.7*

How did CCOc1cc(C=O)ccc1OCCSc1ccc(C)cc1 do in these assays?
CYP2C9 inh: 69.7*; CYP2C9 act: 0.3; CYP2C19 activ: 0.2; CYP2C19 inh: 76.7*; PostGolgi yeast: -11.2; PostGolgi ctrl: 16.3
